Shown are actives, neighbours in structure and some others; about 2.8% of the full set was active somewhere.
LGR2 inh – inhibitors of bursicon-induced Drosophila LGR2 receptor cAMP signaling. HEK293 LGR2, CRE-luciferase, bursicon-stimulated, 4 h. inhibition, % at 9.99 µM. actives 0.35% (n = 380,000). AID 720647;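 active = drop in luminescence signal, shown as inhibition above about 50% in the replicate tests, limit read from the data, passing the limit was not always enough; inconclusive = probably only some replicates passing the limit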;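 also: agonist challenge used bursicon conditioned medium at about half maximal strength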
TROY NFkB inh – blocks TROY-dependent signaling in reporter cells; inhibition, % at 10 µM; actives 0.98% (n = 360,000); Q293 LMP1-TROYcd NF-kB luciferase reporter, 4 h;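 active = compounds whose plate-normalised and pattern-corrected inhibition of the luciferase reporter signal at the single screening dose is 50% or more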
EWS-Fli inh – EWS/Fli transcriptional activity inhibition; A673 NR0B1-luciferase reporter, viability-normalised; inhibition, % at 12.6 µM; actives 0.67% (n = 350,000);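 active = mean inhibition of at least 50% after viability correction, with every replicate also passing that limit; inconclusive = mean reaches 50% but only one of two replicates passes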;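 also: firefly luciferase signal divided by Alamar Blue viability fluorescence both relative to DMSO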
TWEAK Fn14 block – blocks TWEAK-Fn14 interaction in a reporter cell assay | TWEAK-stimulated Fn14 reporter cells, luciferase luminescence, 8 h | inhibition, % at 10 µM | actives 2% (n = 360,000); in the data active = inhibition above about 50%
PAX8 reporter – PAX8 transcriptional activity inhibition. actives 1.2% (n = 360,000). inhibition, % at 12.6 µM. AID 652154. RMG-I TPO-luciferase reporter, SteadyGlo, 24 h;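 active = mean replicate inhibition at least 60% with every replicate also reaching 60%; inconclusive = only one of the two criteria is met; inactive = mean below 60% and not all replicates reaching 60%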;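 also: luciferase light reporting Pax8 driven TPO promoter activity; plate controls were median of neutral control wells for no effect and mitoxantrone controls for full effect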
Starred values were filed as active, the others as inactive; ? = inconclusive; nt = no result given.

SMILES	LGR2 inh	TROY NFkB inh	EWS-Fli inh	TWEAK Fn14 block	PAX8 reporter
C[C@H]1CN([C@@H](C)CO)C(=O)c2cc(NC(=O)Cn3cnnn3)ccc2O[C@@H]1CN(C)S(=O)(=O)c1cn(C)cn1	-18	nt	0	nt	nt
C[C@@H]1CN([C@H](C)CO)C(=O)Cc2cc(NC(=O)Nc3ccc(F)cc3)ccc2O[C@@H]1CN(C)S(=O)(=O)c1ccccc1	0	nt	4	nt	nt
O=C(NCc1ccccc1)C1Cc2c(-c3ccc(Cl)cc3)ccnc2O1 (configuration not stated)	-2	10	60*	-2	23
O=C(CSc1nc2ccccc2s1)N1N=C(c2cccs2)CC1c1ccc(F)cc1 (configuration not stated)	17	5	nt	10	29
COc1cccc(S(=O)(=O)N2CC[C@H]3[C@@H](CO)N(C)c4ccc(C#Cc5ccc(F)cc5)cc4[C@H]32)c1	20	nt	5	nt	85*
CCNC1=C(Cl)C(=O)c2ccccc2C1=O	nt	-30	nt	12	nt
NNc1nc2c(F)cccc2s1	-16	68*	-50	62*	0
O=c1c2c(nc3cc(-c4ccccc4)[nH]n13)CCS2	nt	21	nt	13	nt
COc1ccc(-c2nc3ccccc3c(=O)[nH]2)cc1	0	-36	-44	21	-39
C[C@@H]1CCCCO[C@H](CN(C)Cc2ccc(C(F)(F)F)cc2)[C@@H](C)CN([C@@H](C)CO)C(=O)c2cc(NC(=O)Nc3ccc(F)cc3)ccc2O1	-42	nt	21	nt	92*
Cc1ccc(C(C(=O)NCc2ccccc2)N(Cc2cccs2)C(=O)c2ccc3c(c2)OCCO3)cc1 (configuration not stated)	32	15	10	54*	45
CC(C)(C)c1ccc(C(=O)Nc2ccccc2NC(=O)c2ccco2)cc1	nt	nt	nt	96*	nt
Cc1cccc(NC(=O)CSc2nnc(-c3cc(C)n(-c4ccccc4)c3C)o2)c1C	nt	44	nt	3	nt
CCc1nnc(N/N=C/c2cc(Br)c(O)cc2O)n1N	7	16	3	-1	4
COc1cccc(/C=C/C(=O)NCCc2ccc3c(c2)OCCO3)c1	nt	2	57*	-15	6
CCC1=NN(C(=O)Cc2ccc(OC)cc2)C(O)(C(F)(F)F)C1 (configuration not stated)	14	1	-9	6	nt
C[C@H]1CCCCO[C@@H](CN(C)Cc2ccc(C(F)(F)F)cc2)[C@@H](C)CN([C@@H](C)CO)C(=O)c2cc(NC(=O)Nc3ccc(F)cc3)ccc2O1	-32	nt	19	nt	105*
CCCc1cn(CC[C@H]2CC[C@@H](NC(=O)C3CCCC3)[C@H](CO)O2)nn1	-5	nt	4	nt	12
CN1CCN(C(=O)C[C@H]2CC[C@@H](NC(=O)c3ccc4c(c3)OCO4)[C@@H](CO)O2)CC1	4	nt	-1	nt	-1
COc1cccc2[nH]c3c(N4CCCCC4)ncnc3c12	nt	-25	nt	-53	nt
CC(C)(C)OC(=O)COc1cccc(C(=O)CCN2CCOCC2)c1	nt	nt	-10	nt	4
COc1ccc(-c2csc(NC3OC(=O)c4c3ccc(OC)c4OC)n2)cc1OC (configuration not stated)	nt	12	44	67*	9
Cc1cccc(OCCNC(=O)c2ccc(Cl)c(S(=O)(=O)NCc3cccnc3)c2)c1	9	23	57*	5	33
COc1ccc(CN(C)C[C@@H]2Oc3ccc(NC(=O)Nc4ccc5c(c4)OCO5)cc3C(=O)N([C@H](C)CO)C[C@H]2C)cc1	6	nt	4	nt	nt
CCCNC(=O)COc1nc2ccccc2nc1N1CCOCC1	5	13	13	2	103*
SMILES	LGR2 inh	TROY NFkB inh	EWS-Fli inh	TWEAK Fn14 block	PAX8 reporter
Cc1ccc(S(=O)(=O)N2CCCCC2)cc1NC(=O)c1ccc2c(=O)n3c(nc2c1)CCCCC3	67*	nt	2	nt	-9
CC(=O)CCSc1ncnc2sc(-c3ccccc3)cc12	-82	11	-17	6	-49
CCCCOc1ccc(N=Cc2ccc[nH]2)cc1	1	73*	6	67*	-17
CCN(CC)CCN1C(=O)c2ccccc2NC1c1ccc(F)cc1 (configuration not stated)	8	-5	nt	4	nt
CCCNC(=O)N(C)C[C@H]1Oc2cc(C#CC3CC3)ccc2S(=O)(=O)N([C@@H](C)CO)C[C@@H]1C	-8	nt	2	nt	nt
OCc1cccc[n+]1Cc1ccccc1	nt	60*	6	-1	-21
O=c1c2c(nc3cc(-c4ccccc4Cl)[nH]n13)CCS2	-56	-2	-26	63*	-95
CC(C)n1cc(/C=C/c2cc[n+](C)cc2)c2ccccc21	6	19	9	5	83*
CCn1c(C)cc(C=C2C(=O)c3ccccc3C2=O)c1C	-4	31	-11	54*	-129

Screening results as filed in PubChem.
